Our source for the growth values is PubChem BioAssay (NCI).

“And” between values parts separate entries of the source, which are not always exact repeats. Identical values can stand only once. This is part of a sample that, as a whole, favours compounds with a hit. Of some 83,000 tested, about 20% had one in any assay.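 Values shown are percent growth following 48 h exposure of cells in 96-well plates to a single concentration of compound; below 10 was considered active.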 The source made the active and inactive calls.

The test system of the first assay is HT29 colon. Briefly: NCI-60 one-dose screen, 48 h (100 = growth as untreated, 0 = no growth, -100 = all killed). To be noted: 10 µM unless noted.
On to `COc1cc2c(cc1OC)[C@@H]1C(=O)c3ccc4c(c3O[C@@H]1CO2)C[C@H](C(C)C)O4`, for which the growth was 83.1% (inactive).
For `CC(=O)Cc1ccc2c(c1)OCO2`, the growth is 98.6% (inactive).
On the same count and under the same terms, to `CCN(CC)CCn1c(=O)n(C)c2ccccc21` belongs 112% (inactive); to `CC(=O)c1cccc(S(=O)(=O)F)c1`, 104% (inactive); to `COc1cc2c(c(OC)c1OC)-c1ccc(O)cc1[C@@H](NC(C)=O)CC2`, 5.06% (active).
Same read-out and setting: the result for `Cc1c2ccncc2c(C)c2c1[nH]c1ccccc12` reads 2% (active); that for `NC(=O)Oc1cc(OC(N)=O)cc(N(CCCl)CCCl)c1`, 64.1% (inactive); that for `Nc1cccnc1`, 103% (inactive).
Regarding `C/C=C(/C)C(=O)O[C@H]1CC[C@@]2(C)[C@@H]3CC[C@H]4[C@]5(O)C[C@H](O)[C@@]6(O)[C@@H](CN7C[C@@H](C)CC[C@H]7[C@@]6(C)O)[C@]5(O)C[C@@]42O[C@@]13O`, the growth was 92.4% (inactive).
Same read-out and setting: the result for `CC1(C)N=C(N)N=C(N)N1c1ccc(CCC(=O)Nc2ccc(S(=O)(=O)F)cc2)cc1` reads 9.44% (active).
Turning to `Cc1ccc(C(=O)O[C@H](C(=O)O)[C@H](OC(=O)c2ccc(C)cc2)C(=O)O)cc1`, the growth was 98% (inactive).
Regarding `O=S(=O)(F)c1cccc(Cl)c1C[P+](c1ccccc1)(c1ccccc1)c1ccccc1`, the growth is 96.7% (inactive).
As to `CN1CCC2(CC1)C(C#N)C(=O)NC(=O)C2C#N` (stereo unspecified), the growth was 118% (inactive).
The same measure, in the same setting: to `O=[N+]([O-])c1cc(Cl)c(Cl)c([N+](=O)[O-])c1Cl` belongs 29.9% (inactive); to `CC1(C)CN=C(NN=C(/C=C/c2ccc(C(F)(F)F)cc2)/C=C/c2ccc(C(F)(F)F)cc2)NC1`, -83.2% (active).
Still for that read-out and setting: the result for `Cc1cc[n+](CCc2ccccc2)cc1` reads 98.4% (inactive) and 92.6% (inactive); that for `CC1=C(C)C(=O)O[C@@H]([C@](C)(O)[C@]2(O)CC[C@@]3(O)[C@@H]4C[C@H]5O[C@]56CC=CC(=O)[C@]6(C)[C@H]4CC[C@]23C)C1`, 1.74% (active); that for `CC(Oc1ccc(-c2ccccc2)cc1)C(=O)O` (stereo unspecified), 103% (inactive).
The same measure, in the same setting: the result for `O=S1(=O)OCCO1` reads 107% (inactive).
For `COc1c(O)cc2c(c1OC)-c1ccc(SC)c(=O)cc1C(NC(C)=O)CC2` (stereo unspecified), the growth was -18.9% (active).
Still for that read-out and setting: to `Nc1nc(=S)nc(N)[nH]1` belongs 104% (inactive).
The same measure, in the same setting: the result for `C[C@H](O)CCC(=O)c1ccoc1` reads 106% (inactive); that for `Cn1cc(C(=O)C[n+]2ccccc2)c2ccccc21`, 105% (inactive); that for `Cc1cc(C(C)(C)C)ccc1O`, 106% (inactive).
Still for that read-out and setting: to `N#CC(C#N)=Cc1cccc(F)c1` belongs 104% (inactive).

The subject of the next assay is SNB-75 CNS. The assay is described as above. The conditions noted are these: 10 µM unless noted.
On to `c1ccc2c(c1)O[As](O[As]1Oc3ccccc3O1)O2`, for which the growth was 1.6% (active).
Still for that read-out and setting: the result for `COc1cc2c(cc1OC)[C@@H]1C(=O)c3ccc4c(c3O[C@@H]1CO2)C[C@H](C(C)C)O4` reads 90.1% (inactive); that for `CC(=O)Cc1ccc2c(c1)OCO2`, 117% (inactive).
Same read-out and setting: to `CCN(CC)CCn1c(=O)n(C)c2ccccc21` belongs 97% (inactive); to `CC(=O)c1cccc(S(=O)(=O)F)c1`, 117% (inactive).
On the same count and under the same terms, the result for `COc1cc2c(c(OC)c1OC)-c1ccc(O)cc1[C@@H](NC(C)=O)CC2` reads 12.7% (inactive) and 14.9% (inactive).
With `Cc1c2ccncc2c(C)c2c1[nH]c1ccccc12`, the growth was -89% (active).
Still for that read-out and setting: to `NC(=O)Oc1cc(OC(N)=O)cc(N(CCCl)CCCl)c1` belongs 49.2% (inactive).
Still for that read-out and setting: to `C/C=C(/C)C(=O)O[C@H]1CC[C@@]2(C)[C@@H]3CC[C@H]4[C@]5(O)C[C@H](O)[C@@]6(O)[C@@H](CN7C[C@@H](C)CC[C@H]7[C@@]6(C)O)[C@]5(O)C[C@@]42O[C@@]13O` belongs 79.9% (inactive); to `C[C@]12CCC(=O)C[C@@H]1CC[C@@H]1[C@@H]2CC[C@]2(C)[C@@H](OC(=O)N(CCCl)N=O)CC[C@@H]12`, 39.4% (inactive); to `CC1(C)N=C(N)N=C(N)N1c1ccc(CCC(=O)Nc2ccc(S(=O)(=O)F)cc2)cc1`, 51.8% (inactive).
Same read-out and setting: to `Cc1c(C)c(N)c(C)c(C)c1N` belongs 110% (inactive); to `Cc1ccc(C(=O)O[C@H](C(=O)O)[C@H](OC(=O)c2ccc(C)cc2)C(=O)O)cc1`, 103% (inactive).
For `O=S(=O)(F)c1cccc(Cl)c1C[P+](c1ccccc1)(c1ccccc1)c1ccccc1`, the growth is 81.2% (inactive).
The same measure, in the same setting: the result for `CN1CCC2(CC1)C(C#N)C(=O)NC(=O)C2C#N` (stereo unspecified) reads 76.4% (inactive); that for `COc1ccc(N)cc1N`, 88.7% (inactive); that for `Cc1cc(NC(=O)NCCCOc2ccc(N3C(N)=NC(N)=NC3(C)C)cc2Cl)ccc1S(=O)(=O)F`, 53.1% (inactive).
Still for that read-out and setting: the result for `O=C1c2ccccc2C(=O)N1N1CC1c1ccccc1` (stereo unspecified) reads 100% (inactive); that for `CC1(C)CN=C(NN=C(/C=C/c2ccc(C(F)(F)F)cc2)/C=C/c2ccc(C(F)(F)F)cc2)NC1`, -88.6% (active).
Still for that read-out and setting: the result for `C#COc1cccc(Nc2ncnc3cc(NC(=O)CF)ccc23)c1` reads 48.2% [6.25 µM] (inactive); that for `COc1ccc(/C=C(/C)[N+](=O)[O-])cc1OC`, 78.5% (inactive) and 53.6% (inactive); that for `Cc1cc[n+](CCc2ccccc2)cc1`, 96.3% (inactive) and 84.1% (inactive).
On to `CC1=C(C)C(=O)O[C@@H]([C@](C)(O)[C@]2(O)CC[C@@]3(O)[C@@H]4C[C@H]5O[C@]56CC=CC(=O)[C@]6(C)[C@H]4CC[C@]23C)C1`, for which the growth is -11.3% (active).
The same measure, in the same setting: to `CC(Oc1ccc(-c2ccccc2)cc1)C(=O)O` (stereo unspecified) belongs 91.6% (inactive); to `O=S1(=O)OCCO1`, 90.5% (inactive); to `COc1c(O)cc2c(c1OC)-c1ccc(SC)c(=O)cc1C(NC(C)=O)CC2` (stereo unspecified), -13.2% (active).
Same read-out and setting: to `O=Cc1cn(Cc2ccccc2)c2ccccc12` belongs 67.8% (inactive); to `O=C(O)C(O)c1ccc(Cl)cc1` (stereo unspecified), 100% (inactive) and 112% (inactive).
The same measure, in the same setting: the result for `c1ccc2c(c1)sc1ccccc12` reads 85.3% (inactive).
Turning to `O=C1CN2CCC1CC2`, the growth is 102% (inactive).
Same read-out and setting: the result for `Cc1cc(C(C)(C)C)ccc1O` reads 102% (inactive).
